Measurements published in PubChem BioAssay.
Active and inactive are the calls of the source.

Key:
[1] = optical density shifts of acrAB sulA E. coli – strain DRC41, OD650, 48 h, E. coli filamentation inducer project, primary screen (AID 1152); conditions: higher = more signal, called active from +8 up or from −8 down;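 further: E. coli MC1000 strain DRC41 lacking acrAB efflux pump and sulA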
[2] = probe aLefty1 binding on compound microarray – biochemical, small-molecule microarray, 635/667 nm fluorescence, primary screen (AID 1153); conditions: higher = more signal;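 further: score merges spot fluorescence with signal-to-noise ratio from the scanned slide images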
[3] = plasmodial surface anion channel blockers, osmotic lysis – cell-based, P. falciparum Indochina, OD700, 1 h, primary screen (AID 1154); conditions: P. falciparum Indochina infected RBC osmotic lysis, higher = more signal, called active from +8 up or from −8 down
[4] = plasmodial surface anion channel blockers, osmotic lysis – cell-based, P. falciparum Indochina, OD700, 2 h, primary screen (AID 1155);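 further: lysis reports solute entry through the parasite surface anion channel PSAC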; conditions: P. falciparum Indochina infected erythrocytes, higher = more signal, called active from +8 up or from −8 down
[5] = changes in parasitized red cell lysis, either direction – P. falciparum Indochina, OD700, 3 h, PSAC antagonist project, primary screen (AID 1156); conditions: P. falciparum-infected erythrocytes, osmotic lysis, higher = more signal, called active from +8 up or from −8 down
[6] = plasmodial surface anion channel blockers, osmotic lysis – cell-based, P. falciparum Indochina, OD700, 18 h, primary screen (AID 1157); conditions: P. falciparum Indochina infected erythrocytes, osmotic lysis OD700, 18 h; higher = more signal, called active from +8 up or from −8 down
[7] = S6 kinase pathway phospho-S6 level changes – cell-based, A549, cytoblot, luminescence, serum-stimulated, primary screen (AID 1158); conditions: 5 h, higher = more signal;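 further: serum-stimulated A549 lung adenocarcinoma cells; signal is phosphorylated S6 detected by cytoblot immunostaining with HRP secondary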
[8] = target: NADPH oxidase 2 (Homo sapiens) (UniProt P04839); test: compounds shifting NOX2 Amplex Red fluorescence – cell-based, HEK293-NOX2, PMA-stimulated, NOX inhibitor project, primary screen (AID 1159); conditions: 45 min, higher = more signal, called active from +8 up or from −8 down; further: test concentration not given here
Sequence of NADPH oxidase 2 (Homo sapiens) (P04839 whole entry, looked up): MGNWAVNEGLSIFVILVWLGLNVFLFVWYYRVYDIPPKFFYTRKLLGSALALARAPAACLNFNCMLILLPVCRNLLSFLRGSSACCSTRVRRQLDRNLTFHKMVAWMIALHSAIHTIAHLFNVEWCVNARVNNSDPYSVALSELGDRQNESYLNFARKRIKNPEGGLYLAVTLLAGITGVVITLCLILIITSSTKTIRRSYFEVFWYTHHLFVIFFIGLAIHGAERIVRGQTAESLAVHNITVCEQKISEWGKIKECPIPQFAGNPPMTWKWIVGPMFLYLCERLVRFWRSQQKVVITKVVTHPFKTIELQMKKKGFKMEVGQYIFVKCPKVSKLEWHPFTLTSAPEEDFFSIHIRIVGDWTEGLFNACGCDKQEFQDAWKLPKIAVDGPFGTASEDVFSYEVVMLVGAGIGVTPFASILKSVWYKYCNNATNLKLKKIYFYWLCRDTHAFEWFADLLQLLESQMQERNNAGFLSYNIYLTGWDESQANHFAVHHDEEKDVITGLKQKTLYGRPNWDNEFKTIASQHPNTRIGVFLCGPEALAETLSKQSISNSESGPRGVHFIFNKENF

[9] = target: NADPH oxidase 4 (Homo sapiens) (UniProt Q9NPH5); test: compounds shifting NOX4 Amplex Red fluorescence – cell-based, HEK293-NOX4, tetracycline-induced, NOX inhibitor project, primary screen (AID 1160); conditions: HEK293-NOX4, Amplex Red H2O2 fluorescence, 45 min; higher = more signal, called active from +8 up or from −8 down
Sequence of NADPH oxidase 4 (Homo sapiens) (Q9NPH5 whole entry, looked up): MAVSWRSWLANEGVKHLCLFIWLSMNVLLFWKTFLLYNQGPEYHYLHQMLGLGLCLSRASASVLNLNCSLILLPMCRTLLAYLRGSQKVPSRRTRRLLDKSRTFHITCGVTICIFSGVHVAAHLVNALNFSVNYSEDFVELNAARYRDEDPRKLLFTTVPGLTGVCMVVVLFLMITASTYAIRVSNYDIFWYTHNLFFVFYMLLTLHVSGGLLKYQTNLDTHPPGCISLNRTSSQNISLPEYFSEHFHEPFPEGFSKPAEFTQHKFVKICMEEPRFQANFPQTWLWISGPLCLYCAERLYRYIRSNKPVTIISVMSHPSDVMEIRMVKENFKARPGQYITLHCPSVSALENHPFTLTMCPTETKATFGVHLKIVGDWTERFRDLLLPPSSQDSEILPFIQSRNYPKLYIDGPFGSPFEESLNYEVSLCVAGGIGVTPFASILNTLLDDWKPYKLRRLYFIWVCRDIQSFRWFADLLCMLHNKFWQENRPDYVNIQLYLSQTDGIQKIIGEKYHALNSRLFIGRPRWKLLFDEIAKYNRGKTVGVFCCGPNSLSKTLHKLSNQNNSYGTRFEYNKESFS

[10] = target: NADPH oxidase 5 (Homo sapiens) (UniProt Q96PH1); test: compounds shifting NOX5 Amplex Red fluorescence – cell-based, HEK293-NOX5, NOX inhibitor project, primary screen (AID 1161); conditions: HEK293-NOX5, ionomycin, 45 min, higher = more signal
Sequence of NADPH oxidase 5 (Homo sapiens) (Q96PH1 whole entry, looked up): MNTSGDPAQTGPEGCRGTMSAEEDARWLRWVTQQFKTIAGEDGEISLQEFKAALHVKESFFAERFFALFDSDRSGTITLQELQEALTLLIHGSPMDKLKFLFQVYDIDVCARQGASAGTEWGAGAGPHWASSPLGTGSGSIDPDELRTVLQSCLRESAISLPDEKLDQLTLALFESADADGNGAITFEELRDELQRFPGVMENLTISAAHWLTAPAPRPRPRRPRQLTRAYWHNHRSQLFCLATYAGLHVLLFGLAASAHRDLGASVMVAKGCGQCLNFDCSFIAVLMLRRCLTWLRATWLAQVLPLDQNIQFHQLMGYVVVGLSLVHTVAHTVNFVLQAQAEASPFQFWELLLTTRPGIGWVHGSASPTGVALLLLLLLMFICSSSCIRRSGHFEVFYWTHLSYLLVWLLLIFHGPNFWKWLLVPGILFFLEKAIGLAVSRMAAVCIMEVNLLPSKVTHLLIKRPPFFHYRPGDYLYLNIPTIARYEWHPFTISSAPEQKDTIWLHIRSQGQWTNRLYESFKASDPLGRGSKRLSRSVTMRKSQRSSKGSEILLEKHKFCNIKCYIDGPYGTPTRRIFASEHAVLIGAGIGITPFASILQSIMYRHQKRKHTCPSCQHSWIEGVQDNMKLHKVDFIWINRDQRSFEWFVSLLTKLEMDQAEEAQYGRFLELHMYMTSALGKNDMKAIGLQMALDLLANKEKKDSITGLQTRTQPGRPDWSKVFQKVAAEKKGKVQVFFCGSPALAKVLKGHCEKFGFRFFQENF

[11] = compound effects on lung adenocarcinoma cell viability – A549, calcein-AM fluorescence, 48 h, basal, profiling panel (AID 1162); conditions: higher = more signal; further: test concentration not given here
[12] = compound effects on differentiated 3T3-L1 adipocyte viability – cell-based, 3T3-L1 adipocytes, calcein-AM fluorescence, 48 h, basal, profiling panel (AID 1163); conditions: 3T3-L1 adipocytes viability, higher = more signal; further: test concentration not given here
[13] = compound effects on hepatocellular carcinoma cell viability – HepG2, calcein-AM fluorescence, 48 h, basal, profiling panel (AID 1164); conditions: higher = more signal; further: test concentration not given here
[14] = compound effects on multiple myeloma cell viability – MM1S, calcein-AM fluorescence, 48 h, basal, profiling panel (AID 1165); conditions: higher = more signal; further: test concentration not given here
[15] = calcein-AM signal in unstimulated myeloma cells – cell-based, calcein-AM fluorescence, 48 h, PK04 Diversity Set, profiling panel (AID 1166); conditions: RPMI8226 myeloma viability, higher = more signal;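 further: cells grown under basal conditions without added stimulus; test concentration not given here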
[16] = JC-1 mitochondrial signal, unstimulated HepG2 cells – cell-based, JC-1 fluorescence, 24 h, 100 nL compound, profiling panel (AID 1167); conditions: HepG2 mitochondrial potential, higher = more signal; further: test concentration not given here
[17] = JC-1 mitochondrial signal, unstimulated adipocytes – cell-based, JC-1 fluorescence, 3T3-L1 adipocytes, 24 h, 100 nL compound, profiling panel (AID 1168); conditions: JC-1 mitochondrial fluorescence, higher = more signal, called active from +8 up or from −8 down; further: test concentration not given here
[18] = JC-1 mitochondrial signal, unstimulated myeloma cells – cell-based, JC-1 fluorescence, RPMI8226, 24 h, 100 nL compound, profiling panel (AID 1169); conditions: JC-1 mitochondrial potential fluorescence, higher = more signal; further: test concentration not given here
[19] = JC-1 mitochondrial signal, unstimulated MM1S myeloma – cell-based, JC-1 fluorescence, 24 h, 100 nL compound, profiling panel (AID 1170); conditions: MM1S mitochondrial potential, higher = more signal; further: test concentration not given here
[20] = resazurin metabolic signal in A549 cells – cell-based, resazurin fluorescence, 24 h, PK04 Diversity Set, profiling panel (AID 1171); conditions: A549 viability, higher = more signal, called active from +8 up or from −8 down; further: test concentration not given here

| SMILES | z-score [1] | composite z-score [2] | z-score [3] | z-score [4] | z-score [5] | z-score [6] | z-score [7] | z-score [8] | z-score [9] | z-score [10] | z-score [11] | z-score [12] | z-score [13] | z-score [14] | z-score [15] | z-score [16] | z-score [17] | z-score [18] | z-score [19] | z-score [20] |
| --- | --- | --- | --- | --- | --- | --- | --- | --- | --- | --- | --- | --- | --- | --- | --- | --- | --- | --- | --- | --- |
| COC(=O)CC=C[C@@H](C)[C@@H](C=NOCC[C@@H]1C=C[C@H](OC(C)=O)[C@@H](COC(C)=O)O1)NS(=O)(=O)c1ccc(C)cc1 | 0.385 (inactive) | 0.212 | 0.944 (inactive) | 0.107 (inactive) | -0.113 (inactive) | 0.196 (inactive) | -0.879 | 0.174 (inactive) | 0.911 (inactive) | -0.075 | 0.498 | 0.037 | -0.726 | 0.212 | -0.128 | -0.716 | -1.63 (inactive) | 0.533 | 0.0173 | -0.364 (inactive) |
| CON=CC[C@@H]1C=C[C@H](OC(C)=O)[C@@H](COC(C)=O)O1 | -2.1 (inactive) | 0.171 | 0.0262 (inactive) | 0.0956 (inactive) | -0.833 (inactive) | 0.245 (inactive) | -0.841 | 0.0851 (inactive) | -0.0561 (inactive) | -0.107 | 0.779 | -0.221 | -0.0589 | -1.09 | -0.0741 | 0.308 | -0.835 (inactive) | -0.589 | -0.0369 | -0.357 (inactive) |
| O=C1[C@H]2[C@H]3[C@H](O)[C@H](O)CC(=NO[C@@H]4O[C@H](CO)[C@@H](O)[C@H](O)[C@H]4O)[C@H]3CC[C@H]2C(=O)N1c1cccc(Oc2ccccc2)c1 | -0.024 (inactive) | -0.286 | 0.257 (inactive) | 0.452 (inactive) | 0.253 (inactive) | 0.207 (inactive) | -0.576 | 0.7 (inactive) | 0.325 (inactive) | -0.54 | -0.0287 | -0.171 | -0.733 | 0.411 | -0.782 | 0.629 | -0.235 (inactive) | 0.142 | -0.827 | 1.08 (inactive) |
| CCC1=NOC(CCC2CC(OC(=O)NCc3cccc4c3OCO4)CC3(CCCC(COC(=O)NCCc4ccccc4OC)O3)O2)C1 (stereo not given) | 0.572 (inactive) | -0.0573 | 15.9 (active) | 2.99 (inactive) | -0.501 (inactive) | 0.568 (inactive) | 0.0314 | 0.642 (inactive) | -0.115 (inactive) | 0.0819 | -1.02 | 0.405 | -2.26 | -3.6 | -3.84 | 0.559 | -0.197 (inactive) | -0.77 | -2.17 | 0.492 (inactive) |
| CC(C)C[C@H](NC(=O)CCC1CC(OC(=O)NCc2cccc3ccccc23)CC2(CCCC(COC(=O)NCc3ccccc3)O2)O1)C(=O)NCC(c1ccccc1)c1ccccc1 (stereo not given in full) | 0.576 (inactive) | -0.29 | 8.07 (active) | 1.33 (inactive) | -1.22 (inactive) | 0.688 (inactive) | -0.71 | 0.871 (inactive) | 0.194 (inactive) | -0.0969 | -0.375 | 0.111 | -0.429 | -3.53 | -0.971 | -0.341 | 0.922 (inactive) | -0.802 | -0.715 | 0.337 (inactive) |
| CC(=O)OC[C@H]1O[C@@H](ON=C(C)CCN2CCCc3nc(C)c(C)cc32)[C@H](OC(C)=O)[C@@H](OC(C)=O)[C@@H]1OC(C)=O | -1.13 (inactive) | -0.115 | -0.72 (inactive) | 0.0956 (inactive) | 1.01 (inactive) | -1.18 (inactive) | 0.649 | 0.502 (inactive) | -1.36 (inactive) | -1.09 | -0.984 | 0.191 | -0.563 | -1.05 | -2.45 | -0.0457 | 0.553 (inactive) | -0.572 | -0.903 | 0.0264 (inactive) |
| COc1ccc(O[C@@H]2[C@H](O)CO[C@H]2C=Cc2ccccc2)cc1 | -0.164 (inactive) | -0.237 | 1.65 (inactive) | -0.518 (inactive) | -0.433 (inactive) | -0.323 (inactive) | 0.243 | 0.335 (inactive) | -0.426 (inactive) | -0.102 | 0.576 | 0.759 | 0.898 | -0.418 | -0.483 | 0.364 | 0.0785 (inactive) | 0.868 | -0.121 | -1.44 (inactive) |
| CC(C)=NO[C@H](C)c1cn([C@H](CO)Cc2ccccc2)nn1 | -2.06 (inactive) | -0.142 | 0.29 (inactive) | 0.0191 (inactive) | -0.188 (inactive) | 0.269 (inactive) | 0.225 | 0.849 (inactive) | -0.311 (inactive) | -0.281 | 0.373 | 0.232 | -0.121 | -0.0735 | -0.33 | -0.312 | -0.41 (inactive) | 0.155 | 1.11 | 0.268 (inactive) |
| Cc1ccc(S(=O)(=O)N[C@@H]2COC(=O)[C@@H](C)COC(=O)CC=C[C@H]2C)cc1 | -0.891 (inactive) | -0.103 | 0.124 (inactive) | 0.279 (inactive) | -0.305 (inactive) | -0.113 (inactive) | -0.0223 | -1.19 (inactive) | -1.59 (inactive) | -0.728 | -0.168 | 0.996 | 0.617 | 0.0281 | 0.587 | 0.0622 | -0.396 (inactive) | 0.62 | 0.743 | 0.0709 (inactive) |
